# Results reported in the supplement of paper PMC10849652.
# Of roughly 7,900 targets only a part is listed; those with a hit were picked by preference. About 0.6% of all pairs of compound and target were hits. Values without a mark were called inactive.
# Columns and labels:
# Assay in all cases: log2 fold change, soluble protein after heating vs DMSO (PISA); higher = thermal stabilisation; K562 cells, 10 uM, 30 min; active = over 0.2 and 3.5 SD of the protein, either way, in both replicates (recomputed)
# [1] = compound: COC1=CC=C(C=C1)CN2C=CC3=C2C=C(C=C3)C(=O)NO
# Summary of the method: (§1)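 K562 cells at 2×10^6 cells/mL were treated for 30 min with 10 μM compound, and aliquots were heated for 3 min over 48°C-58°C before pooling. Extraction used PBS with 0.5% NP-40 at 4°C, and soluble protein was the supernatant after 21,000xg for 90 min, measured by TMTpro 16plex LC-MS/MS with channel sums equalised. Thermal stability values, relative to control samples and from duplicates, are log2 fold changes.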
# filanesib = compound: CON(C)C(=O)N1N=C(c2cc(F)ccc2F)S[C@@]1(CCCN)c1ccccc1 [filanesib]
# Summary of the method: as §1
# zotarolimus = compound: CO[C@H]1C[C@@H]2CC[C@@H](C)[C@@](O)(O2)C(=O)C(=O)N2CCCC[C@H]2C(=O)O[C@H]([C@H](C)C[C@@H]2CC[C@H](n3cnnn3)[C@H](OC)C2)CC(=O)[C@H](C)/C=C(\C)[C@@H](O)[C@@H](OC)C(=O)[C@H](C)C[C@H](C)/C=C/C=C/C=C/1C [zotarolimus]
# Summary of the method: as §1
# idasanutlin = compound: COc1cc(C(=O)O)ccc1NC(=O)[C@@H]1N[C@@H](CC(C)(C)C)[C@](C#N)(c2ccc(Cl)cc2F)[C@H]1c1cccc(Cl)c1F [idasanutlin]
# Summary of the method: as §1
# alisertib = compound: COc1cc(Nc2ncc3c(n2)-c2ccc(Cl)cc2C(c2c(F)cccc2OC)=NC3)ccc1C(=O)O [alisertib]
# Summary of the method: as §1
# [2] = compound: COc1cc2nc(-c3cc(F)ccc3O)nc(N[C@@H]3CNC[C@H]3C(C)(C)O)c2cc1OC
# Summary of the method: as §1
# gefitinib = compound: COc1cc2ncnc(Nc3ccc(F)c(Cl)c3)c2cc1OCCCN1CCOCC1 [gefitinib]
# Summary of the method: as §1
# [3] = compound: COc1cccc2cc(-c3nc([C@H]4CC[C@H](C(=O)O)CC4)n4ncnc(N)c34)[nH]c12
# Summary of the method: as §1
# lapatinib = compound: CS(=O)(=O)CCNCc1ccc(-c2ccc3ncnc(Nc4ccc(OCc5cccc(F)c5)c(Cl)c4)c3c2)o1 [lapatinib]
# Summary of the method: as §1
# pictilisib = compound: CS(=O)(=O)N1CCN(Cc2cc3nc(-c4cccc5[nH]ncc45)nc(N4CCOCC4)c3s2)CC1 [pictilisib]
# Summary of the method: as §1
# Sequence of UniProt Q7RTV0 (Q7RTV0 whole entry, looked up): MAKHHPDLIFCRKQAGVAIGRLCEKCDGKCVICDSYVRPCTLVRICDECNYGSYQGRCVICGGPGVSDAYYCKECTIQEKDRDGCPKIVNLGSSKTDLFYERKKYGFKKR
# Sequence of UniProt Q9H0R6 (Q9H0R6 whole entry, looked up): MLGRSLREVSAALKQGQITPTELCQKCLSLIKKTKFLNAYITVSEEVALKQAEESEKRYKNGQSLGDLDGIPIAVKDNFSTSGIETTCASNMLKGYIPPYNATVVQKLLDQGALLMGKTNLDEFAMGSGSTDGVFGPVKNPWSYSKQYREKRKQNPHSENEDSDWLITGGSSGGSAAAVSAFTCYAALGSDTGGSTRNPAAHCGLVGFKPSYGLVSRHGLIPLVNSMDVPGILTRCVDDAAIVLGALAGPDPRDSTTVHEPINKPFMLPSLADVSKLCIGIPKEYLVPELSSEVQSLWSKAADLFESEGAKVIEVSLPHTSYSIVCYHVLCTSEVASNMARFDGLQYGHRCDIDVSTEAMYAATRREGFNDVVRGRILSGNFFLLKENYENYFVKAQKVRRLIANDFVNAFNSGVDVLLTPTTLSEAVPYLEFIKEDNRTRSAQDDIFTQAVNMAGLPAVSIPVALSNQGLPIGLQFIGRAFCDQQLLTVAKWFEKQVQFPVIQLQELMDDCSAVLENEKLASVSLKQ
# Sequence of UniProt Q9H5K3 (Q9H5K3 whole entry, looked up): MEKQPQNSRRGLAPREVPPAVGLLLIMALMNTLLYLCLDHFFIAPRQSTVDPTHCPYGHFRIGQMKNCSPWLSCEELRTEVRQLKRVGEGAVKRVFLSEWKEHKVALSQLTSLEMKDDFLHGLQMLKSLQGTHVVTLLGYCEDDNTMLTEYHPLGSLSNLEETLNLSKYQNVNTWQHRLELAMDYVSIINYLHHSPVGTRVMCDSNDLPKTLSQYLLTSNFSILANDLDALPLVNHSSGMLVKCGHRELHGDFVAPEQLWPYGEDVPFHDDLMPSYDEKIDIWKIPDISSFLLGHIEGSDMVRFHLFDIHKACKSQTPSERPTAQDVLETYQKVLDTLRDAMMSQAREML
# Sequence of UniProt Q9NVM4 (Q9NVM4 whole entry, looked up): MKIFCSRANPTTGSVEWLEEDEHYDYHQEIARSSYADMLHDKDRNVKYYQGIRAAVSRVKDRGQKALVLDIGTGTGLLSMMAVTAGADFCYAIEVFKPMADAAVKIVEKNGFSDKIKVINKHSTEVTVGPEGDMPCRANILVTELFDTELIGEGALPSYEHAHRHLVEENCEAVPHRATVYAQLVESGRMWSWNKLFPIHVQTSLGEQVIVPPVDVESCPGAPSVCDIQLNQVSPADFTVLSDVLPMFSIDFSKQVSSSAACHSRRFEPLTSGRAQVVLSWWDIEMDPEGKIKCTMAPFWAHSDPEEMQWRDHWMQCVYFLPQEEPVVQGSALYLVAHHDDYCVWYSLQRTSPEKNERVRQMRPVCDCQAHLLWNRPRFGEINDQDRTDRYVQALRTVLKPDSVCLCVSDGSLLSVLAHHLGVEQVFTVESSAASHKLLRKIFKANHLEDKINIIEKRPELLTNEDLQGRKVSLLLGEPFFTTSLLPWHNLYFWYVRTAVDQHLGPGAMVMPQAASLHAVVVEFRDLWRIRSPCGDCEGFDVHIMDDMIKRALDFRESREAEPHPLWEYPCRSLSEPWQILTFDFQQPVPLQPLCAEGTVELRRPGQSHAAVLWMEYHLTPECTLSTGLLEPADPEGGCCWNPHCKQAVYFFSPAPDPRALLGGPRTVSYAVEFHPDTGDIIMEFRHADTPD
# Sequence of UniProt P05423 (P05423 whole entry, looked up): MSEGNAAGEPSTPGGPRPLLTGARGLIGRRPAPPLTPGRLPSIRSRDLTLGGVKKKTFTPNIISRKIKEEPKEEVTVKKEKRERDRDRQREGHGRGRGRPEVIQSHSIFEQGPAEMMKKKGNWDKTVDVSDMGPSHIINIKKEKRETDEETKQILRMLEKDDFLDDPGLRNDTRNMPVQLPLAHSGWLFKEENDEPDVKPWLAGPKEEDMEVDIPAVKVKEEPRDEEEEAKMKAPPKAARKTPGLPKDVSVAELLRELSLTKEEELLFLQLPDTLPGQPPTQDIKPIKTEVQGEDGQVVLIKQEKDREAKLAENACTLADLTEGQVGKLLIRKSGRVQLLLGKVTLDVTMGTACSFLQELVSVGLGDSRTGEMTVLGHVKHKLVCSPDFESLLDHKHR
# Sequence of UniProt P07205 (P07205 whole entry, looked up): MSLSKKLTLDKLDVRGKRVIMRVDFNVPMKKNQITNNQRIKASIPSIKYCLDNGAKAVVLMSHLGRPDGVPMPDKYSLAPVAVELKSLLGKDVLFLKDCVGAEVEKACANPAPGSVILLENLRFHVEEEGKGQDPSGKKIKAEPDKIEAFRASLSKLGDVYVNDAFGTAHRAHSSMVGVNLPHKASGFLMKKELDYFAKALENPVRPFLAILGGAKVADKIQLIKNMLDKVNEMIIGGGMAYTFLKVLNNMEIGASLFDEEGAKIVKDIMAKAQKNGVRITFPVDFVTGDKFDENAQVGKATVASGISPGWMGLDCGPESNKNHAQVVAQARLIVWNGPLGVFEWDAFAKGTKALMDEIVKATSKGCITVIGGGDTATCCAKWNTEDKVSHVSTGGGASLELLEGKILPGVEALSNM
# Sequence of UniProt P40425 (P40425 whole entry, looked up): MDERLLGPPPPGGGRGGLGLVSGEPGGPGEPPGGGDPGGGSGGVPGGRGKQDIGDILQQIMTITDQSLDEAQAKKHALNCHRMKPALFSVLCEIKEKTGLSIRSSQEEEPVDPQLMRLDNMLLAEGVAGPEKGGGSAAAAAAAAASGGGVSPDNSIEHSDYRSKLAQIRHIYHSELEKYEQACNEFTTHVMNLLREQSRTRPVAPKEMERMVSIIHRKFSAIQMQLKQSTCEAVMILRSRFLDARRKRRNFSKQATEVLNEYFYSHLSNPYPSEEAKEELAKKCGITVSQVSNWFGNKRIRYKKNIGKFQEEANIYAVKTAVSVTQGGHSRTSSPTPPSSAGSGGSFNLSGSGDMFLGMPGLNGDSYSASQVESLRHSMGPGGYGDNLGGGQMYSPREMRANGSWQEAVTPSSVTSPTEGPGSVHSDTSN
# Sequence of UniProt Q9Y2I7 (Q9Y2I7 whole entry, looked up): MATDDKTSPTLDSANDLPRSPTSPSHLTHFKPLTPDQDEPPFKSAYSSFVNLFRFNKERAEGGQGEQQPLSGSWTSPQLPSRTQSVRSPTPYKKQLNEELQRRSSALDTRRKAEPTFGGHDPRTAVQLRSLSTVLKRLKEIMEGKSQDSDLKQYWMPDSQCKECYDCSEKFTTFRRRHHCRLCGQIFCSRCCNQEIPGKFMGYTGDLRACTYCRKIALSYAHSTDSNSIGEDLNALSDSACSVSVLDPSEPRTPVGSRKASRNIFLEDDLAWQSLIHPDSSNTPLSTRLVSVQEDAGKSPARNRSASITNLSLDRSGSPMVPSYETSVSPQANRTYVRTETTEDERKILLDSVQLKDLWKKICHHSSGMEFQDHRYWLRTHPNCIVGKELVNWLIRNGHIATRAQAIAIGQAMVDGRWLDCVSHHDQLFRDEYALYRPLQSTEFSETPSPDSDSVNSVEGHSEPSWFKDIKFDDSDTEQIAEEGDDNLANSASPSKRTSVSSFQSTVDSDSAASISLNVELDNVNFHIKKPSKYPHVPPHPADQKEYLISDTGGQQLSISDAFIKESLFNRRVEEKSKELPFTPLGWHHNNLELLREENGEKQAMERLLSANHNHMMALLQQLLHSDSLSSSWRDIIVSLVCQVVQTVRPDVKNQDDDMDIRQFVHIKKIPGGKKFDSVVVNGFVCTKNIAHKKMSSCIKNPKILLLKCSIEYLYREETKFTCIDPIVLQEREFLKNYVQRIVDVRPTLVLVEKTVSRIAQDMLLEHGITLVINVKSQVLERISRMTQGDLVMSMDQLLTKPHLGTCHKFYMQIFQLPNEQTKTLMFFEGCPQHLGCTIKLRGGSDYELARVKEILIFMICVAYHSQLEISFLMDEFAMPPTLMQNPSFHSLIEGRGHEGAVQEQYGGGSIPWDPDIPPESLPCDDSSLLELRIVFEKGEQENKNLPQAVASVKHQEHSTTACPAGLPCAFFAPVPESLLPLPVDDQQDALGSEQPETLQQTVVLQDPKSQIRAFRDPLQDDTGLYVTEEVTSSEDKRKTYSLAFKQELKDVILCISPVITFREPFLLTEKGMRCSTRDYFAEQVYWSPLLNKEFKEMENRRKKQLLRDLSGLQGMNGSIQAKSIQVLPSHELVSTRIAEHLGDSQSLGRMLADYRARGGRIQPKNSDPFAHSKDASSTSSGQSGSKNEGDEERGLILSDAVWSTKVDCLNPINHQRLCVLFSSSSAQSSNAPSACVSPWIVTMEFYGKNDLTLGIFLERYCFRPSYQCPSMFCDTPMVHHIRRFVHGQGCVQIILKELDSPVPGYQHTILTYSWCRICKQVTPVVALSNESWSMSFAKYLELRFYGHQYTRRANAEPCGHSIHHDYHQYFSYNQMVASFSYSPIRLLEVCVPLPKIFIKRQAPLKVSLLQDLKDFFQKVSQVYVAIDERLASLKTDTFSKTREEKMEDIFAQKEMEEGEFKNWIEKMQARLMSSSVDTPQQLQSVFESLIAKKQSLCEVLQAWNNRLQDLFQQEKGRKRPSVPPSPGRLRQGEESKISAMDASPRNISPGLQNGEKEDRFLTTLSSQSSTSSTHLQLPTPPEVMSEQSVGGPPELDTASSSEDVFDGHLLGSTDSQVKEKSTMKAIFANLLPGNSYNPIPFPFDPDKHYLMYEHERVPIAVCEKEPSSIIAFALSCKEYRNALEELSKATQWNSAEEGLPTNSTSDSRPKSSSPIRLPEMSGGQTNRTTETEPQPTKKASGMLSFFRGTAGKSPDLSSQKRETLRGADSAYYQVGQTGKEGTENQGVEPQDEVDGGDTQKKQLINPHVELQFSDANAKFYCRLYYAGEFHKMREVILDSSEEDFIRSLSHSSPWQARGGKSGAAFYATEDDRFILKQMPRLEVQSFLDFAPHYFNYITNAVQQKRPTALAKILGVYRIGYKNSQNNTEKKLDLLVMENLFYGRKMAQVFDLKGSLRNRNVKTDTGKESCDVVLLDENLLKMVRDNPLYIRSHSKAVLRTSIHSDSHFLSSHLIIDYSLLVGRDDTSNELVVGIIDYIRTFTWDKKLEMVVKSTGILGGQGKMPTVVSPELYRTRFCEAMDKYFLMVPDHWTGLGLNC
Target,log2 fold change [1],log2 fold change (filanesib),log2 fold change (zotarolimus),log2 fold change (idasanutlin),log2 fold change (alisertib),log2 fold change [2],log2 fold change (gefitinib),log2 fold change [3],log2 fold change (lapatinib),log2 fold change (pictilisib)
QRSL1 (UniProt Q9H0R6),-0.01,-0.087,-0.028,-0.128,0.022,-0.005,-0.007,0.017,0.003,0.06
PHF5A (UniProt Q7RTV0),0.014,0.087,-0.024,0.056,-0.033,0.067,0.003,0.026,-0.051,0.071
PTPN23 (UniProt Q9H3S7),0.12,0.038,0.059,-0.038,0.002,0.044,0.041,-0.008,-0.012,0.037
POLR3D (UniProt P05423),-0.014,0.041,0.065,0.574 (active),-0.091,-0.017,0.036,-0.136,-0.001,0.013
PGGT1B (UniProt P53609),-0.112,0.047,-0.006,-0.025,-0.03,-0.031,-0.013,0.058,-0.019,0.037
PRKACA (UniProt P17612),0.05,-0.076,-0.034,0.006,-0.078,0.088,-0.004,0.028,0.025,0.068
PC (UniProt P11498),0.05,0.08,-0.04,-0.372 (active),-0.039,0.14,0.024,0.014,-0.011,0.09
PIP4K2C (UniProt Q8TBX8),0.058,-0.025,-0.021,-0.186,-0.021,0.866 (active),0.115,0.684,-0.043,0.134
PIK3CB (UniProt P42338),0.063,0.007,0.042,-0.041,0.003,0.02,0.048,0.01,0.001,0.258 (active)
PBX2 (UniProt P40425),0.132,-0.055,0.115,0.102,-0.027,-0.114,-0.02,0,0.014,0.01
PSMD3 (UniProt O43242),-0.058,0.061,0.021,0.003,-0.075,-0.089,-0.035,-0.011,0.061,-0.023
PARP1 (UniProt P09874),0.091,-0.043,0.048,-0.047,0.039,0.147,0.062,-0.062,-0.082,0.008
POLD1 (UniProt P28340),0.025,-0.038,0.007,0.024,-0.042,-0.006,0.007,0.047,0.01,0
PSMD7 (UniProt P51665),-0.059,0.054,-0.014,0.01,-0.032,-0.027,-0.049,-0.022,0.089,-0.078
PLSCR1 (UniProt O15162),-0.017,0.01,-0.012,0.033,-0.006,-0.046,0.016,0.145,0.051,0.037
PYGL (UniProt P06737),-0.028,0.043,-0.007,-0.015,-0.03,0.095,-0.013,0.051,-0.075,-0.122

Target,log2 fold change [1],log2 fold change (filanesib),log2 fold change (zotarolimus),log2 fold change (idasanutlin),log2 fold change (alisertib),log2 fold change [2],log2 fold change (gefitinib),log2 fold change [3],log2 fold change (lapatinib),log2 fold change (pictilisib)
PPP1R12A (UniProt O14974),0.003,0.064,0.048,0.041,0.028,-0.658 (active),0.009,-0.006,0.036,0.005
PRKCG (UniProt P05129),-0.071,0.019,0.118,-0.011,-0.01,0.098,-0.025,-0.17,0.055,0.113
PRMT7 (UniProt Q9NVM4),-0.174,-0.072,-0.008,-0.004,-0.073,-0.037,0.05,-0.018,0.026,-0.009
PRPSAP2 (UniProt O60256),-0.168,0.084,0.029,0.012,-0.078,0.011,-0.022,0.025,-0.011,-0.233 (active)
PPP2R5A (UniProt Q15172),0.034,-0.135,0.002,-0.206,-0.064,0.032,-0.043,0.005,0.047,-0.096
PSMD6 (UniProt Q15008),-0.02,0.042,0.017,-0.013,-0.091,-0.062,-0.021,-0.045,0.102,-0.036
POMK (UniProt Q9H5K3),-0.025,-0.019,-0.101,-0.017,0.077,-0.037,-0.02,0.04,0.067,0.077
PTGES3 (UniProt Q15185),0.23,-0.091,0.055,0.004,0.016,-0.044,0.044,-0.038,0.007,0.027
PTGFRN (UniProt Q9P2B2),0.006,0.129,-0.021,0.073,0.01,0.139,0.025,0.124,0.036,0.122
PIKFYVE (UniProt Q9Y2I7),0.03,-0.036,-0.074,-0.096,0.016,-0.037,-0.308,-0.044,-0.098,-0.047
PLIN2 (UniProt Q99541),-0.014,-0.44 (active),-0.041,-0.107,0.058,-0.891 (active),0.003,0.028,-0.093,0.023
PGK2 (UniProt P07205),0.016,-0.003,-0.029,0.001,0.08,0.14,0.068,0.001,-0.093,0.041
PIP4P2 (UniProt Q8N4L2),0.053,-0.383 (active),0.027,0.14,0.022,0.007,0.009,-0.016,0.03,0.061
PCLAF (UniProt Q15004),-0.115,0.158,-0.172,0.066,-0.035,-0.018,-0.057,-0.162,0.033,-0.015
PCK2 (UniProt Q16822),-0.339 (active),-0.007,0.045,-0.044,-0.035,0.024,-0.025,0.027,-0.045,0.011
PNPLA2 (UniProt Q96AD5),-0.089,-0.134,0.002,-0.082,0.014,-0.077,-0.048,0.029,-0.032,0.02
